Source: PubChem BioAssay
Shown is part of a subset that was picked to be rich in hits.
VDR inhibitor – inhibitors of human vitamin D receptor; P11473; 0.93% of 400,000 active; VDR-SRC2-3 peptide fluorescence polarization, 2 h; Potency, µM, inactives show max response, negative = inhibition, usual class: inhibitors; note: % is set by controls: 0 for no effect and ±100 for the full control effect
Target sequence (P11473 whole entry, looked up): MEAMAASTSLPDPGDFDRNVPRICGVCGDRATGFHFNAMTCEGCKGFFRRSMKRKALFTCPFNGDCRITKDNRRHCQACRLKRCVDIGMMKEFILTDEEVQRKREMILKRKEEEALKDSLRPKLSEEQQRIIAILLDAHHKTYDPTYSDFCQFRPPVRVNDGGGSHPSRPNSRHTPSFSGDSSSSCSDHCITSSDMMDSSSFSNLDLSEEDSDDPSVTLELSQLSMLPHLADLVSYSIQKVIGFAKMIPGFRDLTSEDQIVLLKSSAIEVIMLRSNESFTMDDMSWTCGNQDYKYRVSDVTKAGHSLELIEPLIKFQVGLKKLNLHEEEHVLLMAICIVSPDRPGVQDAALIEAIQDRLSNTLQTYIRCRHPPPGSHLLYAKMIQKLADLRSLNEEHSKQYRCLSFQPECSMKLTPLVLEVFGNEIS
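Signal is fluorescence polarization, reporting how far test compounds block the interaction of VDR with the SRC2-3 coregulator peptide after a 2 h room-temperature incubation.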
G9a block – blocks human histone lysine methyltransferase G9a; Q96KQ7; G9a H3K9 monomethylation, AlphaScreen, 2 h; Potency, µM (top dose mostly 102 µM), without a hit: at the top dose activity, negative = inhibition, most hits filed as inhibitors; 8.8% of 350,000 active; note: % is set by controls: 0 for no effect and ±100 for the full control effect; nearly all actives have a fitted effect of over 75% in size
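G9a (20 nM) preincubated 15 min RT with compounds, then 500 nM biotinylated H3K9 peptide and 20 uM SAM added; 2 h RT reaction. Monomethyl-H3K9 product detected by AlphaScreen with anti-H3K9me1 antibody, streptavidin donor and anti-rabbit IgG acceptor beads.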
Sfp PPTase inh – blocks B. subtilis Sfp PPTase activity | Q9F4F7 | Biochemical Sfp PPTase activity, qHTS | Potency, µM, for the others: largest response in the series, negative = inhibition, actives largely listed as inhibitors | 3.5% of 310,000 active;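 note: the enzyme is Sfp with the accession as filed and its product quenches rhodamine fluorescence; 0% = enzyme reaction without inhibitor and -100% = no enzyme wells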
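Buffer: 50 mM Hepes-Na pH 7.6, 10 mM MgCl2, 0.01% Nonidet P-40, 0.01% BSA. Enzyme 15 nM, pre-exposed to compound 15 min; substrates then added and fluorescence change tracked over 30 min.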
ALOX12 inh – blocks human arachidonate 12S-lipoxygenase. P18054. purified 12hLO, xylenol orange hydroperoxide absorbance. Potency, µM (top dose mostly 108 µM), without a hit: at the highest dose activity change, negative = inhibition, hits mostly inhibitors. 1.1% of 580,000 active. AID 1671190; note: % is set by controls: 0 for no effect and ±100 for the full control effect
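Purified human 12hLO (150 nM final) in 25 mM Hepes, 0.01% Triton X-100, pH 7.0 was preincubated 15 min at room temperature with compound. Then 40 uM arachidonic acid was added, 30 min. Hydroperoxide was read by Fe-XO absorbance ratio 573/405 nm.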
GRP78 ERSR act – induces the endoplasmic reticulum stress response in human glioma cells. U87-MG GRP78 promoter luciferase reporter, 16 h. Potency, µM, inactives show at the top dose activation, actives largely listed as activators. 0.02% of 420,000 active; note: series mostly up to about 76 µM; % of control where 0% means no effect; nearly all actives have a fitted effect of over 35% in size
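Stably transfected U87-MG glioma cells carrying a GRP78-based luciferase sensor; 16 h compound incubation. Luminescence end-point read 10 min after Bright-Glo addition at room temperature.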
Active calls of the source: *; ? = inconclusive; nt = no result given; [ ] = another dose, or the depositor's remark. Calls come from the whole dose curve; as a rule, active = well fitted curve in the direction sought with a large enough effect; inconclusive = small, poorly fitted or top-dose-only effect, or another doubt; inactive = no such curve, though single readings can be large; an effect the other way counts as inactive or inconclusive. Potency is the fitted concentration of half-maximal effect.

SMILES | VDR inhibitor | G9a block | Sfp PPTase inh | ALOX12 inh | GRP78 ERSR act
C=C(C)CNC(=S)Nc1cccc(N)n1 | -4% | 1.3µM* | -4% | ? | -9%
O=C(O)CCCCCN1C(=O)/C(=C\c2ccc(-c3ccc(Cl)cc3)o2)SC1=S | 8% | ? | 6.3µM* | ? | -1%
CCN(CC)C(=O)CSc1nc(C)cc(-c2cccs2)c1C#N | 2% | 10µM* | 40µM* | ? | -2%
CCc1ccc(NSc2ccccc2[N+](=O)[O-])cc1 | -7% | 28µM* | 6% | -20% | 5%
Cc1[nH]c(C)c(S(=O)(=O)Nc2cccc3c2CCCC3)c1C(=O)N1CCCCC1 | nt | nt | nt | -24% | nt
COc1cc(/C=C2\S/C(=N/S(=O)(=O)Cc3ccccc3)NC2=O)c([N+](=O)[O-])cc1OC | -28% | nt | -1% | ? | -1%
COc1ccc(Cc2nc(-c3ccc(Br)o3)no2)cc1 | nt | nt | nt | -4% | nt
N#Cc1ccnc(Sc2ccc(Cl)cc2)c1 | nt | nt | nt | -12% | nt
O=C(O)C(c1c(-c2ccccc2)[nH]c2ccccc12)N1CCN(Cc2ccccc2)CC1 (stereo not given) | nt | nt | nt | -20% | nt
COc1cc2nc(-c3cc(F)ccc3O)nc(N[C@@H]3CNC[C@@H]3C(C)(C)O)c2cc1OC | nt | nt | nt | 2.4µM* | nt
COc1cccc(CC(=O)Nc2nc3c(s2)C(=O)CC(C)(C)C3)c1 | -7% | ? | 5% | 3% | 6%
FC(F)(F)c1ccc(Cl)c(N/N=C/c2ccccc2Cl)c1 | nt | nt | nt | 35µM* | nt
CC(C)Cc1ccc(C(C)NC(=O)Cn2nc(-c3ccc(F)cc3)oc2=O)cc1 (stereo not given) | nt | nt | nt | -3% | nt
COc1ccccc1N1C(=O)C(Cl)=C(Nc2ccccc2O)C1=O | ? | 4.5µM* | 40µM* | ? | 1%
CC1CCN(Cc2c(O)ccc3c2O/C(=C\c2ccco2)C3=O)CC1 | 4% | 5.6µM* | ? | nt | -6%
COc1ccc(C)cc1NC(=O)c1cccc(C(=O)Nc2cc(C)ccc2OC)c1 | -19% | 5%[0.501 µM] | 22% | 0% | -1%
CC(=O)Nc1ccc(/C=C/c2ccc3cccc([N+](=O)[O-])c3n2)cc1 | -5% | 50µM* | -4% | ? | 0%
CCN(CC)CC(=O)Nc1ccc2c(c1)Nc1ccccc1CC2 | 12% | 18µM* | -15% | ? | 8%
CCOc1cc(CNc2ncc(-c3ccc(OC)cc3)n2C)ccc1O | -4% | 1.8µM* | -22% | 1µM* | -4%
CCOc1ccc(C2=NC(c3cccs3)=Nc3ccc(C(C)C)cc3N2)cc1 | -12% | 10µM* | nt | 7% | 2%
CC1CCN(CCCNC(=O)c2ccc3c(=O)n(Cc4ccc(Cl)cc4)c(=S)[nH]c3c2)CC1 | -26% | 45µM* | 79µM* | ? | -3%
COC(=O)c1ccc(-n2c(C)cc(C(=O)COC(=O)C3=COCCO3)c2C)cc1 | 14% | nt | nt | 8% | 2%
CCOC(=O)c1sc(N2C(=O)C(O)=C(C(=O)c3ccco3)C2c2cccc([N+](=O)[O-])c2)nc1C (stereo not given) | 71µM* | 45µM* | ? | 45µM* | 0%
COCCCn1c(-c2cccc(Cl)c2)nc2c1c(=O)[nH]c(=O)n2Cc1ccccc1 | 5% | 10% | 0% | -26% | 4%
COc1ccccc1NC(=O)Cn1nnc(-c2ccccc2NC(=O)c2cccs2)n1 | -14% | -46%[59 µM] | 50µM* | 5% | -5%
SMILES | VDR inhibitor | G9a block | Sfp PPTase inh | ALOX12 inh | GRP78 ERSR act
CCn1c(SCC(=O)NCCc2ccccc2)nnc1-c1ccco1 | 4% | 40µM* | ? | 2% | -5%
COc1ccc(/C(C)=C2\SC(=S)N(CCC(=O)O)C2=O)cc1 | -3% | ? | -15% | -3% | -3%
CCNc1c([N+](=O)[O-])c(=O)n(CC)c2ccccc12 | 11% | nt | 9% | 117% | -2%
CCC(C)c1ccc(OC(C)C(N)=O)cc1 (stereo not given) | nt | nt | nt | -46% | nt
O=C(O)C(Cc1ccc(Cl)cc1)Sc1nc2ccccc2[nH]1 (stereo not given) | -5% | 50µM* | -8% | ? | 0%
COc1ccc(CSC(=S)NNc2ccccc2)cc1 | nt | nt | nt | 22µM* | 2%
O=C(N[C@@H]1CN(C(=O)Nc2cccc(C(F)(F)F)c2)CCC[C@H]1O)c1ccc(OCc2ccccc2)cc1 | nt | nt | nt | -4% | nt
Cc1ccccc1NC1=C(Cl)C(=O)N(C2CCCCC2)C1=O | -16% | 36%[59 µM] | ? | -24% | -1%
CCNC(=S)NCc1ccc2[nH]c(C)cc2c1 | -13% | 50µM* | -12% | ? | 0%
